The record followed here is PubChem BioAssay.

Where “and” joins values, the source holds several entries; their conditions need not be identical. Equal entries are not always repeated. Calls of active or inactive are those of the source.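 How the source made its calls, unless noted: active means compounds whose cell count with miR-34 switched on is under 0.7 times the count with it off; inactive means the rest.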

Experiment [1] in a line: P. berghei load reduction in hepatocytes – cell-based, HepG2, luciferase luminescence, HepG2 viability, primary screen (AID 624349; in the data active means parasite load remaining mostly below about 12%, no sharp cut-off; inactive means mostly above about 10%;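 further: 100% = mean of DMSO negative control wells on the same plate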). Conditions: P. berghei liver stage in HepG2, luciferase luminescence, concentration not given here; parasite load remaining: stronger effect = lower value; viability: measured here: HepG2 viability without parasites.
Experiment [2] in a line: Wnt pathway potentiators raising nuclear beta-catenin – imaging, WNT3A-conditioned medium, mouse C2C12, NPC library, primary screen (AID 1117326; in the data active means nuclear beta-catenin stimulation mostly above about 4.2%, no sharp cut-off; inactive means mostly below about 10%). The following applies: stronger effect = higher value.
A short description of experiment [3]: stimulators of insulin release from INS-1E, primary screen, cell-based, 5 mM glucose, NPC library (AID 1117329;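 active means compound raises insulin release from rat beta cells at 5 mM glucose, no numeric limit stated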). The following applies: rat INS-1E insulin secretion, at 10 µM, stronger effect = higher value.
A short description of experiment [4]: growth inhibition of GSK3B-pretreated HCT116 cells – cell-based, CellTiter-Glo, 0.2 to 20 µM (AID 1117336;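 active means compounds lowering colon cancer cell viability after pretreatment blocking the GSK3B kinase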). The following applies: HCT116 viability after GSK3B inhibitor, at 20 µM, stronger effect = higher value. On the technique in general: ATP-based viability assays read luminescence as a measure of living cells.
The nature of experiment [5]: inhibition of endothelial tube formation, primary screen, imaging, VEGF stimulated, CD31 staining, tube area, NPC library (AID 1117340;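 active means compound that reduces growth-factor-driven endothelial tube area in a mixed cell culture, no cutoff stated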). The following applies: VEGF-stimulated ADSC/ECFC co-culture, at 10 µM, stronger effect = higher value.
A short description of experiment [6]: GLP1 release stimulators, primary, NCI-H716, NPC library (AID 1117341;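 active means compound raises GLP1 secretion from the human gut endocrine cells, with no numeric limit stated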). Conditions: NCI-H716 cells, at 10 µM, stronger effect = higher value.
A short description of experiment [7]: HCT116 colon cancer cell growth inhibition, primary screen, CellTiter-Glo luminescence, NPC library (AID 1117342;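 active means compounds that lower survival of HCT116 colon cancer cells in the luminescence readout, no numeric limit stated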). Conditions: at 20 µM (top of the series).
The nature of experiment [8]: reduced SW480 viability measured with CellTiter-Glo, NPC library, primary (AID 1117343;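 active means compounds that lower viability of the colon cancer cells in the luminescence readout, with no numeric limit stated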). Conditions: CellTiter-Glo luminescence; at 20 µM (top of the series) unless noted.
A short description of experiment [9]: NPC library primary testing for decreased DLD-1 cell viability via CellTiter-Glo (AID 1117346;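 active means compounds that lower survival of DLD-1 colon cancer cells in the luminescence readout, no cutoff given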). Conditions: DLD-1 viability, CellTiter-Glo luminescence; at 20 µM (top of the series).
The nature of experiment [10]: viability loss with induced miR-34 in A549 – imaging, A549 dox-inducible miR-34, nuclei and caspase counts, primary screen (AID 1347080). Conditions: A549 miR-34 inducible, Hoechst nuclei count, 48 h.
The nature of experiment [11]: blockers of cellular phospholipid synthesis – cell-based, LOPAC library, screen 4, primary screen (AID 1347384; call rule not given here). Conditions: animal cells, phospholipid biosynthesis inhibition screen; at 10 µM.
Experiment [12] in a line: MELAS cybrid and Rieske KO viability enhancers – cell-based, MELAS cybrids, Rieske KO mouse fibroblasts, CellTiter-Glo, primary screen (AID 1508586;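 active means mean z-score across replicates of 1.96 or higher in either the MELAS or the Rieske mutant cell line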;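 further: z relative to plate mean and SD of compound and empty wells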). Conditions: low glucose.
Experiment [13] is described as follows: galactose survival enhancers in mitochondrial complex I cybrids – cell-based, galactose medium, ATP luminescence, primary screen (AID 1645843;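 active means z-score of at least 1.8 in each of two replicates, scored against plate mean and spread of sample wells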;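 further: positive z means more ATP and so rescue of galactose-driven cybrid death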). Conditions: complex I mutant cybrid cells, 72 h, stronger effect = higher value.
Where [14] appears, read: stronger effect = lower value, cell number ratio, induced over uninduced.
[15] abbreviates: measured here: relative caspase fold change +Dox/-Dox.
The mark [16] stands for this setting: measured here: total cells with miR-34 induction, stronger effect = lower value.
The mark [17] stands for this setting: measured here: total cells without miR-34 induction.
Setting [18] is: MELAS cybrid survival, CellTiter-Glo 48 h, stronger effect = higher value.
[19] abbreviates: Rieske KO mouse fibroblast survival, CellTiter-Glo 72 h.

The viability is a read-out of living cells in per cent, often relative to untreated cells.

Regarding `CCCCc1ncc(/C=C(\Cc2cccs2)C(=O)O)n1Cc1ccc(C(=O)O)cc1`, the parasite load remaining in experiment [1] was 50.8% (inactive). Further, in experiment [1], the viability is 110%. In addition, the nuclear beta-catenin stimulation in experiment [2] (at 10 µM) is 0.4% (inactive); in experiment [2] (stimulation, at 2 µM), 12.2%. In [3], the insulin secretion stimulation is 2.05% (inactive). For the same compound, in experiment [4], the viability decrease is 9.7% (inactive). For the same compound, the tube area decrease in [5] was -11.7% (inactive). In experiment [6], the GLP1 secretion stimulation is -2.1% (inactive). Moreover, the inhibition of viability in experiment [7] was 0% (inactive). The viability decrease (inhibition) is -13.7% (inactive) in experiment [8] and -4.6% (inactive) in experiment [9]. The fold change is 1.04 (inactive) and 0.815 (inactive) in [10] (setting [14]); 0.751 and 0.591 in experiment [10] (setting [15]). In addition, the cell count was 10200 and 8890 in experiment [10] (setting [16]); 9790 and 10900 in [10] (setting [17]). In addition, in [11], the outcome was inactive. In addition, the z-score was 0.334 (inactive) in [12] (setting [18]); -0.876 in experiment [12] (setting [19]); 0.525 (inactive) and 0.34 (inactive) in experiment [13].

Consider `C(=C\c1ccccc1)/CN1CCN(C(c2ccccc2)c2ccccc2)CC1`, for which the parasite load remaining in experiment [1] is 32.6% (inactive) and 111% (inactive). Further, the viability in experiment [1] was 52.6% and 87.5%. In addition, the nuclear beta-catenin stimulation was 1.7% (inactive) in [2] (at 10 µM) and 0.3% in experiment [2] (stimulation, at 2 µM). Moreover, the insulin secretion stimulation in experiment [3] was -1.8% (inactive). Moreover, in experiment [4], the viability decrease was 88.8% (active). The tube area decrease in [5] is 26.3% (inactive). In addition, in [6], the GLP1 secretion stimulation is -2.7% (inactive). Also, in [7], the inhibition of viability is 84.4% (active). The viability decrease (inhibition) was 97.3% (active) in experiment [8] and 99.3% (active) in experiment [9]. Besides, the fold change in experiment [10] (setting [14]) is 0.969 (inactive) and 0.928 (inactive); in experiment [10] (setting [15]), 1.77 and 1.18. Also, the cell count in [10] (setting [16]) is 7700 and 8780; in experiment [10] (setting [17]), 7950 and 9460. Also, the outcome in experiment [11] was inactive. Besides, the z-score in experiment [12] (setting [18]) is 0.0624 (inactive); in experiment [12] (setting [19]) it was -0.105; in experiment [13], -0.01 (inactive).

As for `OCCN1CCN(CCCN2c3ccccc3C=Cc3ccccc32)CC1`, the nuclear beta-catenin stimulation in experiment [2] (at 10 µM) is -0.5% (inactive); in [2] (stimulation, at 2 µM) it was 1.3%. In addition, in experiment [3], the insulin secretion stimulation is 13.8% (inactive). For the same compound, the viability decrease in experiment [4] is 5.9% (inactive). Further, in experiment [5], the tube area decrease was 15% (inactive). Moreover, in experiment [6], the GLP1 secretion stimulation was 2% (inactive). Moreover, in experiment [7], the inhibition of viability is 56.9% (active). Besides, the figures for the viability decrease (inhibition) in experiment [8] and in experiment [9] were 80.2% (active) and 37.9% (inactive), respectively. Also, the values for the fold change in experiment [10] (setting [14]) and in [10] (setting [15]) were 1 (inactive) and 2.29, respectively. Also, the cell count in experiment [10] (setting [16]) is 8600; in [10] (setting [17]), 8590. Further, the call in experiment [11] was inactive. Moreover, the figures for the z-score in experiment [12] (setting [18]), in experiment [12] (setting [19]) and in experiment [13] were -0.305 (inactive), -0.132 and -0.685 (inactive), respectively.

As for `O=C(O)CP(=O)(O)O`, the nuclear beta-catenin stimulation in experiment [2] (at 10 µM) was 4.8% (inactive); in experiment [2] (stimulation, at 2 µM), 3.8%. Moreover, the insulin secretion stimulation in [3] is 0.7% (inactive). The viability decrease in experiment [4] is -14.8% (inactive). Besides, the tube area decrease in [5] is -4.7% (inactive). Also, in experiment [6], the GLP1 secretion stimulation is 0.3% (inactive). In [7], the inhibition of viability was -1.37% (inactive). For the same compound, the figures for the viability decrease (inhibition) in [8] and in experiment [9] were 10.9% (inactive) and -7.2% (inactive), respectively. Also, the figures for the fold change in [10] (setting [14]) and in experiment [10] (setting [15]) were 0.969 (inactive) and 1.06, respectively. The cell count was 9620 in [10] (setting [16]) and 9930 in experiment [10] (setting [17]). Also, the compound was classed as inactive in experiment [11]. Moreover, in [13], the z-score is 1.15 (inactive).

In the case of `COC(=O)[C@@H](N)Cc1ccc(O)c(O)c1`, the nuclear beta-catenin stimulation in [2] (at 10 µM) is 6.9% (inactive); in experiment [2] (stimulation, at 2 µM), 0%. Also, the insulin secretion stimulation in experiment [3] is -2.6% (inactive). Further, the viability decrease in experiment [4] was 22% (inactive). Moreover, in experiment [5], the tube area decrease is 1.4% (inactive). Also, the GLP1 secretion stimulation in experiment [6] is 5.5% (inactive). In [7], the inhibition of viability is 8.3% (inactive). For the same compound, the viability decrease (inhibition) in experiment [8] was 64.7% (active); in experiment [9], 15.2% (inactive). Moreover, the fold change in experiment [10] (setting [14]) was 0.967 (inactive); in experiment [10] (setting [15]), 1.36. The cell count in experiment [10] (setting [16]) was 9830; in experiment [10] (setting [17]) it was 10200. For the same compound, the compound was called inactive in experiment [11]. The z-score in experiment [13] is -1.02 (inactive).
